Source: PubChem
DT40 TDP1 no CPT: qHTS for Inhibitors of human tyrosyl-DNA phosphodiesterase 1 (TDP1): qHTS in cells in absence of CPT; DT40 Tdp1-/- hTDP1 cells, no CPT, ATP luminescence, 48 h; Potency, µM (top dose mostly 46.2 µM), for the others: top-dose activity change, negative = growth inhibition, usual class: inhibitors; actives 15% (n = 420,000); note: potency is the fitted concentration of half-maximal effect; nearly all actives have a fitted effect of over 55% in size
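Stably hTDP1-transfected Tdp1-null chicken DT40 cells were treated with library compounds minus camptothecin and grown for at least 48 hr at 37 °C, after which cellular ATP was quantified by luminescence.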
ELG1 DNA repair: qHTS screen for small molecules that inhibit ELG1-dependent DNA repair in human embryonic kidney (HEK293T) cells expressing luciferase-tagged ELG1; Potency, µM (top dose mostly 46.1 µM), for inactives: at the highest dose activity change, negative = inhibition, actives largely listed as inhibitors; actives 2.3% (n = 330,000); HEK293T ELG1-luciferase reporter, luminescence, 16 h; DNA damage induced by 5-fluorouridine; note: potency is the fitted concentration of half-maximal effect; nearly all actives have a fitted effect of over 55% in size
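Luminescence from the luciferase reporter, measured 30 min after ONE-Glo reagent at room temperature, was the read-out. Beforehand, 2,000 cells per well were exposed for 16 hr at 37 °C to 5-fluorouridine together with compound or vehicle.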
VP16 counter: VP16 counterscreen qHTS for inhibitors of ROR gamma transcriptional activity; Drosophila S2 Gal4-VP16 UAS-luciferase, luminescence, 20 h; actives 3.5% (n = 310,000); Potency, µM (highest dose often 53.6 µM), inactives show top-dose activity, negative = inhibition, actives largely listed as inhibitors;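 note: Gal4-VP16 expression switched on by copper sulfate through the metallothionein promoter; potency is the fitted concentration of half-maximal effect; nearly all actives have a fitted effect of over 50% in size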
IL1B secr inh: qHTS for Inhibitors of Inflammasome Signaling: IL-1-beta AlphaLISA Primary Screen; AID 743279, 2014; THP-1 LPS/ATP IL-1B secretion, AlphaLISA, 16 h; active compounds read low; activity change, % at 57.5 µM; actives 4.7% (n = 360,000); in the data active = activity change below about -50%; inconclusive = mostly about -30% to -49%
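THP-1 cells pretreated 1 hr with compounds (up to 57.5 uM final), then stimulated with LPS (250 ng/mL final) plus ATP (1.25 mM final); secreted IL-1B measured by AlphaLISA after 16 hr, decreased signal indicating inhibition.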
RORg inh: qHTS for inhibitors of ROR gamma transcriptional activity; Drosophila S2 Gal4-RORgamma UAS-luciferase reporter, 20 h; AID 2551, 2010; Potency, µM (titrated, usually from 53.6 µM), for inactives: at the highest dose activity change, negative = inhibition, hits mostly inhibitors; actives 5.4% (n = 310,000); note: potency is the fitted concentration of half-maximal effect; nearly all actives have a fitted effect of over 60% in size
Target sequence (P51450 whole entry, looked up, the tested form may be a part): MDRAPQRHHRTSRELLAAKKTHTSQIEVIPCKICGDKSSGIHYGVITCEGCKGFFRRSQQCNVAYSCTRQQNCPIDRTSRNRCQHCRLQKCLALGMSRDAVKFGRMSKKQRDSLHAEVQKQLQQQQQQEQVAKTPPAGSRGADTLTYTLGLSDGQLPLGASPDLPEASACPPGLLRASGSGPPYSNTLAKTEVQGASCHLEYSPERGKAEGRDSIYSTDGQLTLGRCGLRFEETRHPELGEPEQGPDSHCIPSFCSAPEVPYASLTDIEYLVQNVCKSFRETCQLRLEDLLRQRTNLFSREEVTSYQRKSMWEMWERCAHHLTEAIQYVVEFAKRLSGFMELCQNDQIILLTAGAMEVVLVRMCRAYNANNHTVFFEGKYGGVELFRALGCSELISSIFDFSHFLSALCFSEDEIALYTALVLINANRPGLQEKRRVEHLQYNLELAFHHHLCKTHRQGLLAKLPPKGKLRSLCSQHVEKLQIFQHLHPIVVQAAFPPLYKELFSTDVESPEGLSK
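Stable Schneider cell line, Gal4 DNA-binding domain fused to ROR gamma, UAS-luciferase. Cmpd 1 hr RT → CuSO4 700 uM final → 20 hr RT → luciferase reagent 10 min → luminescence.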
DT40 TDP1 CPT: qHTS for Inhibitors of human tyrosyl-DNA phosphodiesterase 1 (TDP1): qHTS in cells in presence of CPT. chicken DT40 Tdp1-/-;hTDP1 cells + 20 nM CPT, ATP luminescence, 48 h. Potency, µM (titrated, usually from 46.2 µM), inactives show at the top dose activity change, negative = growth inhibition, most hits filed as inhibitors. actives 12% (n = 420,000). AID 686979, 2013; note: potency is the fitted concentration of half-maximal effect; nearly all actives have a fitted effect of over 55% in size
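Chicken DT40 Tdp1-/- cells stably complemented with human TDP1 were seeded at 400 cells/well in medium containing 20 nM camptothecin, exposed to pin-transferred compounds, and grown at 37 °C for at least 48 hr. Viability was read as ATP luminescence.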
* = called active by the depositor; ? = inconclusive; . = not tested or not shown; [ ] = remark or other dose. Only some compounds are listed: those with a hit (about 21% of all), similar ones and a draw of the others. Unless noted, calls come from the whole dose curve; as a rule, active = well fitted curve in the direction sought with a large enough effect; inconclusive = small, poorly fitted or top-dose-only effect, or another doubt; inactive = no such curve, though single readings can be large; an effect the other way counts as inactive or inconclusive. % is set by controls: 0 for no effect and ±100 for the full control effect.

SMILES	DT40 TDP1 no CPT	ELG1 DNA repair	VP16 counter	IL1B secr inh	RORg inh	DT40 TDP1 CPT
N#Cc1ccccc1NC(=O)CSc1ccc([N+](=O)[O-])cn1	-19.5%	0.0%	-5.6%	-20.3	-0.3%	?
COc1ccc(CNS(=O)(=O)CCNC(=O)c2cccc(OC)c2)cc1	8.1%	11.8%	.	0.0	.	9.5%
COC(=O)c1ccc(OCC2c3cc(OC)c(OC)cc3CCN2C(=O)C2CC2)cc1 (stereo unspecified)	?	?	-11.1%	?	34.2%	?
CC(C(=O)O)C1CCC2C3CC=C4CC(O)CC[C@@]4(C)C3CC[C@]12C (stereo partly specified)	0.1%	.	2.6%	.	-20.8%	2.4%
COc1ccc2c(c1)[C@H]1[C@H](CO2)[C@H](c2ccccc2)[C@]2(C)C(=O)Nc3cc(Cl)ccc3C(=O)N12	?	-15.4%	.	-19.5	.	?
CCCSc1ncc(Cl)c(C(=O)Nc2ccc(S(=O)(=O)N3CC(C)OC(C)C3)cc2)n1 (stereo unspecified)	16.4µM*	?	0.0%	2.3	31.5%	?
COc1ccc(N2C(=O)[C@@H]3[C@H](C2=O)[C@H]2C=CC=NN2[C@@H]3C(=O)Nc2ccc(Cl)cc2)cc1	?	2.9%	?	13.3	14.1µM*	?
CCC1CCc2sc(C(=O)NCC(c3ccc(OC)cc3)N3CCOCC3)cc2C1 (stereo unspecified)	13µM*	?	.	-17.3	.	23.1µM*
Cc1ccc2sc(NNC(=O)c3cc(=O)c4ccccc4o3)nc2c1C	?	?	-11.9%	30.9	-9.9%	29.1µM*
CC(C)CC(=O)Nc1cccc2c1C(=O)N(c1ccccc1)C2=O	2.9%	-3.5%	-5.0%	12.1	5.1%	3.1%
Cc1cc2c(cc1S(=O)(=O)N1CCN(c3cccc(C(F)(F)F)c3)CC1)OCC(=O)N2	?	23.2%	-10.4%	53.7	-23.2%	18.4µM*
COc1ccc(NC(=O)c2nnn(Cc3ccccc3C)c2N)c(OC)c1	6.51µM*	.	.	.	.	-28.1%
O=C(NCC(c1ccco1)N1CCc2ccccc21)c1ccc([N+](=O)[O-])cc1 (stereo unspecified)	-22.2%	?	.	-4.1	.	-13.1%
COc1ccc(OC)c(NC(=S)N2c3ccccc3CC2C)c1 (stereo unspecified)	-1.1%	18.3µM*	-0.5%	13.4	36.3%	-25.9%
Cc1cc(C)c(S(N)(=O)=O)c(C)c1N(C)S(=O)(=O)c1ccc(Cl)cc1	?	-14.3%	-2.3%	-15.0	16.0%	?
COc1ccc(C(=O)NNC(=O)C(=O)Nc2ccc(C)cc2)cc1	?	1.5%	-11.6%	-3.0	-31.3%	-10.8%
Cc1ccc(C(=O)Nc2cccc(-c3cn4ccccc4n3)c2)cc1	?	?	-3.3%	-51.6*	-29.4%	?
COc1ccc2nc(NC(=O)c3ccccc3O)sc2c1	?	?	?	-2.2	7.08µM*	-22.4%
O=S(=O)(c1ccccc1Cl)N1CCN(c2nc(-c3ccccc3)nc3ccccc23)CC1	?	.	.	.	.	-25.8%
COc1ccc(C(=O)N2CCN(C3CCCCC3)CC2)cc1OC	?	-0.9%	-9.4%	13.3	-37.5%	-5.3%
Cc1cccc(NC(=O)CSCC(=O)Nc2cc(S(=O)(=O)N3CCOCC3)ccc2OC(C)C)c1	?	-8.0%	.	13.9	.	3.8%
CC1(C)CCC(=O)N2CC[C@H]3C[C@H](OC(=O)Nc4ccccc4)C[C@@H]1[C@H]32	?	?	3.7%	-17.8	-0.9%	15.8µM*
Cc1cccc(SCc2noc(C(=O)NC(C)C)c2C(=O)O)c1	12.7%	-1.9%	15.8µM*	16.6	?	-3.8%
CCOC(=O)c1c(C)[nH]c(C)c1S(=O)(=O)NCC(=O)Nc1cc(Cl)ccc1OC	-0.4%	.	.	.	.	?
O=C(c1ccc(S(=O)(=O)Nc2ccc(F)cc2)cc1)N1CCN(C(=O)c2ccco2)CC1	11.6µM*	?	20µM*	19.0	-27.9%	13µM*
SMILES	DT40 TDP1 no CPT	ELG1 DNA repair	VP16 counter	IL1B secr inh	RORg inh	DT40 TDP1 CPT
Cc1ccc(C)c(N2CCN(C(=O)C34CC5CC(C3)CC(n3nnc(C)n3)(C5)C4)CC2)c1	7.31µM*	20.6µM*	-13.2%	?	6.4%	6.51µM*
Cc1ccnc(OC(C(=O)O)C(OCc2ccccc2)(c2ccccc2)c2ccc(C(F)(F)F)cc2)n1 (stereo unspecified)	?	-8.0%	-12.7%	9.2	26.4%	20.6µM*
Cc1cccc(NC(=O)c2ccccc2OCC(=O)c2ccccc2)c1	16.4µM*	-10.4%	13.8%	?	-0.1%	?
O=S(=O)(/C(=C/c1ccc(C(F)(F)F)cc1)c1nc2ccccc2[nH]1)c1ccccc1	2.91µM*	16.4µM*	5.62µM*	-103.6*	14.1µM*	2.59µM*
CC1(C(=O)NCc2ccccc2Br)CCN1Cc1csc2ccccc12 (stereo unspecified)	?	.	.	-11.2	.	?
COc1ccc(N2CCN(C(=O)c3cc4ccccc4o3)CC2)cc1	-22.2%	0.0%	-9.5%	-16.2	-1.5%	-23.4%
O=C(c1ccc2c(c1)N(Cc1ccc(Cl)cc1)C(=O)c1ccccc1S2(=O)=O)N1CCN(c2ccccn2)CC1	23.1µM*	.	.	.	.	16.4µM*
C[C@]12c3[nH]c4ccc(Cl)cc4c3CCN1C(=O)[C@@H](CC(=O)NCCN1CCOCC1)C[C@@H]2C(=O)N1CCCCC1	16.4µM*	?	.	-22.3	.	?
CC(O)(c1ccccc1)c1nc(-c2cccc(F)c2)cs1 (stereo unspecified)	-22.0%	.	.	-0.7	.	20.6µM*
O=C(Nc1cccc(-c2csc(-c3ccccc3)n2)c1)c1cccs1	15.8µM*	0.0%	?	-63.5*	?	18.4µM*
CCN(C(=O)Cn1cnc2onc(-c3ccc(F)cc3)c2c1=O)c1cc(C)ccc1C	20.6µM*	.	.	.	.	13µM*
O=S(=O)(c1ccc(Br)cc1)c1nc(-c2ccccc2)oc1NCCN1CCOCC1	?	-24.5%	-7.9%	-61.2*	16.2%	?
CCC(C)[C@H](N)C(=O)N[C@H]1CCC2C3CC=C4C[C@@H](O)CC[C@]4(C)C3CC[C@@]21C (stereo partly specified)	?	.	.	-111.1*	.	?
CCOC(=O)C1=C(CN2CCN(CC)CC2)NC(=O)NC1c1ccc(Cl)cc1 (stereo unspecified)	23.1µM*	.	.	.	.	?
O=C(O)Cn1nc(-c2ccccc2)oc1=O	-4.5%	16.5%	4.5%	7.3	12.0%	0.7%
CN(C(=O)c1cccc(NC(=O)Cc2ccc(NC(=O)C3CCCN(S(=O)(=O)c4cccc([N+](=O)[O-])c4)C3)cc2)c1)C1CCCC1 (stereo unspecified)	?	.	.	-2.6	.	-24.8%
